In the library only some 3.4% were active in any assay of this set; here they are far more common.
MITF primary: MITF inhibitors, primary screen, biochemical, AlphaScreen, human | AlphaScreen MITF homodimerization, bead proximity signal | inhibition, % at 2.6 µM | 650,000 tested, 0.91% active | AID 1259374, 2018; in the data active = inhibition above about 50%;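 note: 0% = vehicle wells with protein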
GPR151 activ: activators of human GPR151, primary screen, cell-based, PathHunter beta-arrestin, luminescence; PathHunter beta-arrestin GPR151 cells; G-protein coupled receptor 151 (Homo sapiens), Q8TDV0; activation, % at 11.2 µM; 650,000 tested, 1% active; in the data active = activation above about 4.9%;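 note: 0% = median of compound wells and 100% = cells with positive control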
Target sequence (Q8TDV0 whole entry, looked up): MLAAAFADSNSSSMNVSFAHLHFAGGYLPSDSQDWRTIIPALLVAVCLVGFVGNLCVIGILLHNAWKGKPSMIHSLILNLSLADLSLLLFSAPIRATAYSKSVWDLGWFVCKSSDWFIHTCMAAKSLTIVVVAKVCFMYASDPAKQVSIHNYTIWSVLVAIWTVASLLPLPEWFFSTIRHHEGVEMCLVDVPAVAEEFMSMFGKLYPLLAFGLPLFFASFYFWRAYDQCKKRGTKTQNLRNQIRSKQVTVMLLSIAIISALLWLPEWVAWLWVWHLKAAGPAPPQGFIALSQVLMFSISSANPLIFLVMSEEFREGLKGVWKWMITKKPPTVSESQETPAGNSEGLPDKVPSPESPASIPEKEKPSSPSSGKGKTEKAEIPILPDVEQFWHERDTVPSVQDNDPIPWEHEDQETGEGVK
FBW7 activator: FBW7 E3 ligase activators, primary screen, biochemical, AlphaScreen, human | AlphaScreen FBW7–phospho-cyclin E peptide binding, activator screen | 650,000 tested, 0.13% active | normalized activity (activation), % at 26.1 µM | AID 1259310, 2017; in the data active = normalized activity above about 1.9%;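 note: purified mutant Fbw7 with reduced substrate affinity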
TEAD-YAP inh: TEAD-YAP interaction inhibition, primary screen, TEAD-YAP interaction inhibitor project, luminescence, HEK-TIYL cells; AID 1259422, 2018; TEAD-Gal4/YAP UAS-luciferase luminescence; 640,000 tested, 1.4% active; inhibition, % at 9.12 µM; in the data active = inhibition above about 32%;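 note: 0% = median of test compound wells and 100% = reference inhibitor wells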
GPR151 conf act: GPR151 activators, triplicate retest, confirmation, cell-based, PathHunter beta-arrestin, luminescence; shares compounds with GPR151 activ; GPR151 PathHunter beta-arrestin cells, 90 min; % of EA-reagent control over plate median; activation, % at 11.2 µM; 6,700 tested, under 10 active;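 active = mean percent activation across replicates above the confirmation screen cutoff of 4.91%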
GPR119 counter: GPR119 activators in beta-arrestin cells, counter-screen for GPR151 activator project, cell-based, PathHunter beta-arrestin, luminescence, triplicate; activation, % at 11.2 µM; 90 min; 0 = compound-well median, 100 = enzyme-acceptor control; 6,700 tested, 0.3% active; shares compounds with GPR151 activ;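 active = mean percent activation in the counterscreen above 29.09%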;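 note: counterscreen on off-target GPR119 to flag nonselective hits from the GPR151 activator screen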
An asterisk follows results filed as active.

For O=C(Nc1nnc(-c2ccco2)o1)c1nc2ccccc2s1 the results were MITF primary 4, GPR151 activ 4.9*, FBW7 activator 0, TEAD-YAP inh -31, GPR151 conf act 0 and GPR119 counter -1.
For O=C(Nc1ccc2c(c1)CN(C(=O)Cn1c(=O)oc3ccccc31)CC2)C1CCCO1 (stereo unspecified) the results were MITF primary 13, GPR151 activ 6.8*, FBW7 activator 0, TEAD-YAP inh -2, GPR151 conf act -1 and GPR119 counter -7.
Screening COc1cccc(Cc2nc3c(OC)cc(-c4cn[nH]c4)cc3c(=O)[nH]2)c1 returned MITF primary -1, GPR151 activ 1, FBW7 activator 0 and TEAD-YAP inh 30.
Screening COc1ccc(-c2noc(CC(=O)Nc3cccc(Cl)c3)n2)cc1 returned MITF primary -4, GPR151 activ -1, FBW7 activator 0 and TEAD-YAP inh 9.
`O=C(NCSc1ncccn1)c1ccccc1` gave MITF primary -10, GPR151 activ 7.6*, FBW7 activator 0, TEAD-YAP inh -4, GPR151 conf act -1 and GPR119 counter -15.
For N#CC1(C#N)CC(C=O)=C(N)C1(C#N)CC(=O)C12CC3CC(CC(C3)C1)C2 (stereo unspecified) the results were MITF primary 4, GPR151 activ 14*, FBW7 activator 0, TEAD-YAP inh 6, GPR151 conf act 1 and GPR119 counter 7.
For CC1CCCCN1c1ncnc2c(-c3ccc([N+](=O)[O-])cc3)nsc12 (stereo unspecified) the results were MITF primary -1, GPR151 activ 1, FBW7 activator 0 and TEAD-YAP inh -10.
COCCNC(=O)CN(C(=O)CCC(=O)Nc1nccs1)c1ccc2c(c1)OCO2 was read as MITF primary -4, GPR151 activ 7.3*, FBW7 activator 0, TEAD-YAP inh 1, GPR151 conf act 1 and GPR119 counter 11.
For O=C(Cn1cc([N+](=O)[O-])cn1)Nc1ccccn1 the results were MITF primary 1, GPR151 activ 3, FBW7 activator 0 and TEAD-YAP inh 2.
`CCCCn1c(=O)c2c(nc3n(-c4ccc(C(=O)OCC)cc4)c(C)cn23)n(C)c1=O` gave MITF primary 15, GPR151 activ 5.6*, FBW7 activator 0, TEAD-YAP inh 6, GPR151 conf act 1 and GPR119 counter -10.
For COc1ccc(C2CC(=O)C3=C(C2)Nc2ccccc2NC3c2cccc(C)c2)cc1OC (stereo unspecified) the results were MITF primary 6, GPR151 activ 0, FBW7 activator 0 and TEAD-YAP inh 2.
COc1ccccc1NC(=O)C(=O)N/N=C/c1ccc(C(=O)O)cc1 was read as MITF primary 14, GPR151 activ 5.3*, FBW7 activator 0, TEAD-YAP inh 4, GPR151 conf act 0 and GPR119 counter -5.
Screening O=C(Cc1ccc(F)cc1)Nc1ccc(-n2ncc3ccc(-c4nn[nH]n4)cc32)cc1 returned MITF primary 3, GPR151 activ 5.0*, FBW7 activator -1, TEAD-YAP inh -7, GPR151 conf act 0 and GPR119 counter 4.
For COc1cccc(/C=N\NC(=O)c2cc(C(C)(C)C)[nH]n2)c1O the results were MITF primary 22, GPR151 activ 5.8*, FBW7 activator -1, TEAD-YAP inh 69*, GPR151 conf act 1 and GPR119 counter 4.
Screening O=C(Nc1ccccc1)c1ccc(Cl)c(S(=O)(=O)NCc2ccccc2)c1 returned MITF primary -2, GPR151 activ 8.2*, FBW7 activator 0, TEAD-YAP inh 13, GPR151 conf act -1 and GPR119 counter -13.
For O=C(c1ccc(C#CC2(O)CCCCC2)cc1)N1CCN(c2ccccc2)CC1 the results were MITF primary 9, GPR151 activ 2, FBW7 activator 0 and TEAD-YAP inh 1.
`Cc1nc(N2CCC(C(N)=O)CC2)c2c(-c3cccs3)csc2n1` gave MITF primary 9, GPR151 activ 5.4*, FBW7 activator 0, TEAD-YAP inh 0, GPR151 conf act 0 and GPR119 counter 5.
For O=C(CCCn1sc2ccccc2c1=O)N1CCN(C2CCCCC2)CC1 the results were MITF primary 6, GPR151 activ 1, FBW7 activator 0 and TEAD-YAP inh 4.
COc1ccc(-c2nc(NC3CCN(Cc4ccccc4)CC3)c3ncn(C4CCCCC4)c3n2)cc1 was read as MITF primary 2, GPR151 activ 5.8*, FBW7 activator 0, TEAD-YAP inh -1, GPR151 conf act -1 and GPR119 counter -8.
Screening COc1cc(/C=N/N=C2/C(=O)Nc3ccccc32)cc(OC)c1O returned MITF primary -8, GPR151 activ 3, FBW7 activator 0 and TEAD-YAP inh 2.
Screening CCOc1ccc(/C=C2\N=C(c3cccs3)OC2=O)cc1 returned MITF primary -4, GPR151 activ -1, FBW7 activator 0 and TEAD-YAP inh -1.
For O=C(/C=C/c1cccs1)NC(=S)Nc1cc([N+](=O)[O-])ccc1O the results were MITF primary 34, GPR151 activ 5.4*, FBW7 activator 0, TEAD-YAP inh -12, GPR151 conf act 0 and GPR119 counter -7.
For Cc1ccccc1-n1c(C)nc2sc3c(c2c1=O)CCC3 the results were MITF primary 6, GPR151 activ -1, FBW7 activator 0 and TEAD-YAP inh 7.
For OC(COc1ccccc1)CN1C2=NCCN2c2ccccc21 (stereo unspecified) the results were MITF primary -8, GPR151 activ 0, FBW7 activator 0 and TEAD-YAP inh -2.
CCOc1ccc(C=Nc2ccc(C(C)=O)cc2)c(O)c1 was read as MITF primary 5, GPR151 activ 5.6*, FBW7 activator 0, TEAD-YAP inh -32, GPR151 conf act -1 and GPR119 counter -13.
`CCCCSc1nnc2c(n1)OC(c1ccccc1OCC(=O)OCC)Nc1ccccc1-2` (stereo unspecified) gave MITF primary -5, GPR151 activ 5.1*, FBW7 activator 0, TEAD-YAP inh -23, GPR151 conf act 0 and GPR119 counter 4.
CCOC(=O)CSc1nc(N)c2c3c(sc2n1)CCCC3 was read as MITF primary -3, GPR151 activ 13*, FBW7 activator 1, TEAD-YAP inh -8, GPR151 conf act -1 and GPR119 counter 0.

High-throughput results (PubChem BioAssay)
